Source: PubChem BioAssay (NCATS)
Results filed as inconclusive are left out. The source made the active and inactive calls. Unless noted, the call rests on the fitted dose curve; in most records, active means well fitted curve in the direction sought with a large enough effect; inconclusive means small, poorly fitted or top-dose-only effect, or another doubt; inactive means no such curve, though single readings can be large; an effect the other way counts as inactive or inconclusive.

Legend:
[1] = AP1 Signaling Pathway (AID 357; active means well fitted curve in either direction with a large enough effect, not every such curve was filed as active; further: on the % scale 0 is the no-effect control and ±100 the full control effect); conditions: ME-180 AP-1-bla reporter, EGF-induced, beta-lactamase ratio, 5 h; at 38 µM (top of the series)
Method in brief: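 AP-1-bla ME-180 cells with beta-lactamase reporter under AP-1 response element, stimulated with EC50 EGF; compounds titrated, 5 hours at 37 degrees Celsius. CCF4 read at 460/530 nm ratio; positive and negative modulators judged by AC50.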

[2] = target: Cytochrome P450 1A2 (Homo sapiens) (UniProt P05177); assay: p450-cyp1a2 (AID 410; calls by dose curve;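 further: -100% = full effect of reference inhibitor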); conditions: recombinant CYP1A2, luciferin-ME demethylation, luminescence; series mostly up to 57 µM
Method in brief: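 Human CYP1A2 (20nM) demethylated Luciferin-ME at its Km (100uM) in 100mM KPO4. After 10 min compound preincubation, NADPH regeneration ran the reaction 60 min at room temperature. Luciferin was read by luminescence, normalized to 57 uM furafylline.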

[3] = NFAT Signaling Pathway (AID 444; active means well fitted curve in either direction with a large enough effect, not every such curve was filed as active;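 further: carbachol stimulus at about its EC50 of 1 µM final; on the % scale 0 is the no-effect control and ±100 the full control effect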); conditions: Jurkat NFAT-bla M1, carbachol, beta-lactamase ratio, 5 h; at 38 µM (top of the series)
Method in brief: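 Jurkat cells carrying an NFAT-driven β-lactamase reporter and co-transfected muscarinic M1 receptor were treated with compound plus carbachol (1 uM final, an EC50 level) for 5 h at 37 °C. CCF4 loading followed for 1 h at RT; 460/530 nm ratio gave %activity.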

[4] = Stat Signaling Pathway (AID 446; active means well fitted curve in either direction with a large enough effect, not every such curve was filed as active;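 further: ME-180 cervical cancer cells given 40 pM IL-6 alongside compound; SIE-controlled beta-lactamase reporter measured as 460/530 nm FRET emission ratio; on the % scale 0 is the no-effect control and ±100 the full control effect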); conditions: ME-180 SIE beta-lactamase reporter, IL-6 stimulated, 5 h; at 38 µM (top of the series)
Method in brief: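 Reporter line: ME-180 cervical carcinoma, SIE-beta-lactamase. Treatment: compound with 40 pM IL-6, 5 hrs, 37 C, in low-serum OPTI-MEM with 10 mM HEPES pH 7.3. Detection: 460/530 nm fluorescence.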

[5] = target: Glucocorticoid receptor (Homo sapiens) (UniProt P04150); assay: GR-GFP Redistribution (AID 450;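 active means compounds whose dose series gives a full or clear partial fitted curve of increased nuclear translocation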; further: potency means the concentration at half of the fitted maximal effect); conditions: U2OS GR-GFP nuclear translocation, laser cytometry, 2 h
[6] = target: Glucocorticoid receptor (Homo sapiens) (UniProt P04150); assay: GR-EFC Redistribution (AID 451; calls by dose curve; further: potency means the concentration at half of the fitted maximal effect); conditions: CHO-K1 GR-EFC translocation, beta-gal luminescence, 2 h
Method in brief: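 CHO-K1 cells stably expressing nuclear-localized β-gal enzyme acceptor and GR fused C-terminally to the enzyme donor fragment; ligand-driven nuclear translocation restores β-gal by complementation. Compounds titrated up to 46 uM final, 2 h at 37 °C; luminescence read.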

[7] = target: Mitogen-activated protein kinase 10 (Mus musculus) (UniProt Q61831); assay: JNK3 AlphaScreen Assay (AID 530; active means well fitted curve in either direction with a large enough effect, not every such curve was filed as active;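 further: kinase came from lysate of stimulated human HepG2 cells; signal reports phosphorylation of biotinylated GST-cJun 1-79 at Ser73 with 10 µM ATP; on the % scale 0 is the no-effect control and ±100 the full control effect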); conditions: JNK3 lysate, c-Jun phosphorylation; series mostly up to 57.1 µM
Method in brief: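 JNK3 came from HepG2 lysates pre-activated with IL-1beta and TNF-alpha and phosphorylated biotinylated GST-cJun (1-79) at 10 uM ATP, pH 7.6, room temperature. Compounds were titrated. AlphaScreen signal used anti-phospho-cJun (Ser73) antibody.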

[8] = target: 3',5'-cyclic-AMP phosphodiesterase 4B (Homo sapiens) (UniProt Q07343); assay: qHTS Assay for Inhibitors of PDE-IV (AID 607; active means well fitted activation curve with a large enough effect in the main read-out, with a control signal flat, not every such curve was filed as active; further: % of control where 0% means no effect); conditions: HEK293 ACTOne CNG channel cells, membrane potential fluorescence; series mostly up to 22.9 µM
Method in brief: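 Cell-based read-out of cAMP via a modified cyclic nucleotide-gated channel and membrane potential dye (535/590 nm) in HEK293 cells expressing PDE4 endogenously. Compounds tested up to 22.9 uM final; 100 uM RO 20-1724 reference.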

[9] = target: Cytochrome P450 2C9 (Homo sapiens) (UniProt P11712); assay: qHTS Assay for Inhibitors and Substrates of Cytochrome P450 2C9 (AID 883); conditions: recombinant CYP2C9, luciferin-H luminescence, 60 min; series mostly up to 57.1 µM; further: on the % scale 0 is the no-effect control and ±100 the full control effect; nearly all actives have a fitted effect of over 60% in size
Method in brief: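 CYP2C9 deoxyluciferin hydroxylation, 37C, 60 min with NADPH regeneration; 10nM enzyme, 100uM Luciferin-H (KM). Glo detection reagent stopped reaction; luminescence normalized to sulphaphenazole (57uM) full inhibition.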

[10] = target: Cytochrome P450 3A4 (Homo sapiens) (UniProt P08684); assay: qHTS Assay for Activators of Cytochrome P450 3A4 (AID 885); conditions: recombinant CYP3A4, Luciferin-PPXE luminescence, 60 min; series mostly up to 57.1 µM; further: nearly all actives have a fitted effect of over 65% in size
Method in brief: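 Signal was normalized against complete inhibition by 57 uM ketoconazole. The reaction used 20nM CYP3A4 with 25uM Luciferin-PPXE, 10-min compound preincubation and a 60-min NADPH-supported step at RT.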

[11] = qHTS Assay for Identification of Small Molecule Agonists for Thrombopoietin (TPO) Signaling Pathway (AID 917); conditions: TPO signaling pathway reporter cells, agonist qHTS, stimulated with TPO at its EC50; series mostly up to 38.5 µM; further: on the % scale 0 is the no-effect control and ±100 the full control effect
Method in brief: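 Luminescence from a Glycoprotein IIb promoter–driven luciferase reporter served as read-out in murine Ba/F3 cells carrying the human TPO receptor. Cells, deprived of IL-3 overnight, received compounds with 26 pM TPO and were incubated 24 hrs at 37 C.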

[12] = target: Pyruvate kinase (Leishmania mexicana) (UniProt Q27686); assay: qHTS Validation Assay for Inhibitors of Leishmania Mexicana Pyruvate Kinase (AID 945);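 further: 0% = DMSO only neutral control wells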; conditions: purified L. mexicana pyruvate kinase, enzyme activity, E451W mutant enzyme; series mostly up to 57.5 µM
Method in brief: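 Read-out: luminescence from PKLight stop/detection reagent, data normalized to DMSO. Reaction: 0.2 nM E451W LmPYK, 0.5 mM PEP, 0.1 mM ADP, pH 7.2, 1 h room temperature.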

[13] = target: Pyruvate kinase PKM (Homo sapiens) (UniProt P14618); assay: qHTS Assay for Activators of Human Muscle Pyruvate Kinase (AID 954; active means well fitted curve in the direction sought with a large enough effect, not every such curve was filed as active;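 further: 0% = uninhibited enzyme and -100% = no enzyme or full thiadiazolimine inhibition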); conditions: purified human muscle pyruvate kinase, luciferase-coupled luminescence, 1 h; series mostly up to 57.5 µM
Method in brief: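 Human PKM2 activity is measured as ATP generation, detected by luciferase-coupled luminescence. The enzyme (0.1 nM) acts on 0.5 mM PEP and 0.1 mM ADP for 1 h at ambient temperature; data are normalized to uninhibited and full-inhibition wells.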

[14] = target: alpha-glucosidase (Oryza sativa, rice) (UniProt Q653V4); assay: Counterscreen for Glucocerebrosidase Inhibitors: qHTS Assay for Rice alpha-Glucosidase at pH 5.0 (AID 997); conditions: rice alpha-glucosidase enzyme activity; series mostly up to 76.9 µM;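 further: 0% = full activity with enzyme and -100% = basal without enzyme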
Method in brief: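 Rice alpha-glucosidase (4 nM final) with 400 uM 4-methylumbelliferyl-alpha-D-glucopyranoside in citrate buffer pH 5.0, 20 min at room temperature, stopped at pH 10; fluorescence 365/440 nm, compounds 0.7 nM–77 uM, AC50 from Hill fits.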

[15] = Validation of Assay for Modulators of Lamin A Splicing (AID 1459; active means well fitted curve in the direction sought with a large enough effect in the signal ratio; the % refers to the signal ratio;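 further: cells exposed to compound for two days before reading; 0% is about no effect; ratio rise marks activators and ratio drop marks inhibitors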); conditions: Lamin A splicing dual RFP/GFP fluorescence reporter; series mostly up to 9.22 µM
Method in brief: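 HeLa S3 lamin A-EGFP/DsRed2 stable clone, 600 cells/well, Opti-MEM 2% FBS; compounds by pin tool; 48 hrs, 37 °C/5% CO2; Acumen 488 nm scan, objects 10-100 um; GFP/RFP intensity ratio.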

[16] = target: DNA repair nuclease/redox regulator APEX1 (Homo sapiens) (UniProt P27695); assay: qHTS Validation Assay for Inhibitors of the Human Apurinic/apyrimidinic Endonuclease 1 (APE1) (AID 1705); conditions: purified APE1 endonuclease activity, fluorescence, titration; series mostly up to 57.1 µM
Method in brief: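 qHTS, 1536-well. APE1 + cpd 15 min RT → 50 nM TAMRA/BHQ-2 THF-abasic dsDNA substrate → kinetic fluorescence, 3 reads/60 s; delta(read3−read1) = reaction progress. No-enzyme buffer = negative control.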

[17] = Counterscreen for APE1 Inhibitors: Fluorescent Dye Displacement Validation Assay (AID 1707); conditions: fluorescent dye displacement from DNA; series mostly up to 57.1 µM;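 further: plate controls were ThO with dsDNA and no compound for no effect and ThO without dsDNA for full effect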
Method in brief: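 Compounds are scored by their ability to displace Thiazole Orange (250 nM) from a 50 nM TAMRA-tagged duplex bearing a tetrahydrofuran abasic site. Buffer is 50 mM Tris-HCl pH7.5, 50mM NaCl, 2 mM MgCl2, 0.01% Tween-20.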

Sequence of Glucocorticoid receptor (Homo sapiens) (P04150 whole entry, looked up, the tested form may be a part): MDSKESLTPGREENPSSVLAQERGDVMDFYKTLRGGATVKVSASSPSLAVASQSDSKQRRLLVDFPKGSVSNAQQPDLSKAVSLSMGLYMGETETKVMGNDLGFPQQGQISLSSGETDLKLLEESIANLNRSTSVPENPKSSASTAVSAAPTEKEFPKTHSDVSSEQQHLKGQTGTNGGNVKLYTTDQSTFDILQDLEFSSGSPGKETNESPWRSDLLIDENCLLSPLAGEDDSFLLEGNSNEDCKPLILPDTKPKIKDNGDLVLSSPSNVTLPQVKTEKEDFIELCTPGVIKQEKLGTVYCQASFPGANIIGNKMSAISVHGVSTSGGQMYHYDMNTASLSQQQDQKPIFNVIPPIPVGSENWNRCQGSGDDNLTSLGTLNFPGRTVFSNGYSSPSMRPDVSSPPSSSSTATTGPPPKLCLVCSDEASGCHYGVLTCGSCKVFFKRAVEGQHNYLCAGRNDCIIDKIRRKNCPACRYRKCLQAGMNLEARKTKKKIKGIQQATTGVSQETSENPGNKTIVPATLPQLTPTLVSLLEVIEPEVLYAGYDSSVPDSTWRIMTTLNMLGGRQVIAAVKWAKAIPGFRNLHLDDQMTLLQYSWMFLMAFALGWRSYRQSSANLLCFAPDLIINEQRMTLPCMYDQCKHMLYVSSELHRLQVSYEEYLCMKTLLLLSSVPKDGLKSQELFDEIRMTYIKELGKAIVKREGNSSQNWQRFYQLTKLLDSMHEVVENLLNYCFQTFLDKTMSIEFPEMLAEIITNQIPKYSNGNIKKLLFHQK
Sequence of 3',5'-cyclic-AMP phosphodiesterase 4B (Homo sapiens) (Q07343 whole entry, looked up): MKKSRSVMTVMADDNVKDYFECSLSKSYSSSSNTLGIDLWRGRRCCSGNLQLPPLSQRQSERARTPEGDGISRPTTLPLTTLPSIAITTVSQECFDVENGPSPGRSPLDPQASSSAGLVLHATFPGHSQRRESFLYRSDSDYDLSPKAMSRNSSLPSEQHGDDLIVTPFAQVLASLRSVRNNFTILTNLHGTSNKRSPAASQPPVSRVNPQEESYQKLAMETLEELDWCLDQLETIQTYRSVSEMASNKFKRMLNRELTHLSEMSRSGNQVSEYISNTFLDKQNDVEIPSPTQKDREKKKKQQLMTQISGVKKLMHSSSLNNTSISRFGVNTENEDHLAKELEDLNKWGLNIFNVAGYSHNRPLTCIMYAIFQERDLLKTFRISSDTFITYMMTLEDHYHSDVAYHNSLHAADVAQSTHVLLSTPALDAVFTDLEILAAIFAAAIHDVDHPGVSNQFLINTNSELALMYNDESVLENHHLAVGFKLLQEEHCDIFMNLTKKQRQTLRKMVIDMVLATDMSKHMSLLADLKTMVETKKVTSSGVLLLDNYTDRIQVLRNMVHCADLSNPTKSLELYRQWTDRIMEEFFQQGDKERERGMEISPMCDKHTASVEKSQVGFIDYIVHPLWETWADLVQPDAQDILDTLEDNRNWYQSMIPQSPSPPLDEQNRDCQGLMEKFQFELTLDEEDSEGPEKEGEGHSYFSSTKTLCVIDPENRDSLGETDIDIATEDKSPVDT
Sequence of Cytochrome P450 3A4 (Homo sapiens) (P08684 whole entry, looked up): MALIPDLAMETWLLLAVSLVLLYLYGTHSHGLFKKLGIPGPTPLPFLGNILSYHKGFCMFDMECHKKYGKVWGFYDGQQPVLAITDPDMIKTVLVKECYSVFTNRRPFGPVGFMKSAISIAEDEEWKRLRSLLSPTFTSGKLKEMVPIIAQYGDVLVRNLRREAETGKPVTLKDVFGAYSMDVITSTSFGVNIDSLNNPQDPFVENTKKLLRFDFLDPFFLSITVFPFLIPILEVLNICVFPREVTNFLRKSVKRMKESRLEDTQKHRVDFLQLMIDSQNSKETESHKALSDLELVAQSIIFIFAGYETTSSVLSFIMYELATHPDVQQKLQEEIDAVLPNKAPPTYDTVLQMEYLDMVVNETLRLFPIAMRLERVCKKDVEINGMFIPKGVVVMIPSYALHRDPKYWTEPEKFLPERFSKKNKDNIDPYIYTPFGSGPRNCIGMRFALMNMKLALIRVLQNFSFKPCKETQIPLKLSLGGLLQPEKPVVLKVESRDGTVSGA
Sequence of Cytochrome P450 1A2 (Homo sapiens) (P05177 whole entry, looked up): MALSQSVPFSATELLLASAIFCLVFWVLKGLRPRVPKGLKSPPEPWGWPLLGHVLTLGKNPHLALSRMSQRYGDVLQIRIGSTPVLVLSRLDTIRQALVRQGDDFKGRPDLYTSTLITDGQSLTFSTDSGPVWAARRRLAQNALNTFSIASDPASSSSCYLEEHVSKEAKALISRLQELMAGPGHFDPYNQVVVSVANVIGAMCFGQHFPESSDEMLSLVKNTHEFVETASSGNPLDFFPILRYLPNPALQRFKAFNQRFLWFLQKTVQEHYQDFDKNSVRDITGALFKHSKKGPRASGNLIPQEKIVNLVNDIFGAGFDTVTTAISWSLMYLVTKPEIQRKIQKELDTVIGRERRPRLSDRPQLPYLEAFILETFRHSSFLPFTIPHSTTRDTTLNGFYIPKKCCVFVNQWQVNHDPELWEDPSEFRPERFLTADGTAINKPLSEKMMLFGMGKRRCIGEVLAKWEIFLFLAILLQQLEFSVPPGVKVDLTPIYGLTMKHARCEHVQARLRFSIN
Sequence of Pyruvate kinase PKM (Homo sapiens) (P14618 whole entry, looked up): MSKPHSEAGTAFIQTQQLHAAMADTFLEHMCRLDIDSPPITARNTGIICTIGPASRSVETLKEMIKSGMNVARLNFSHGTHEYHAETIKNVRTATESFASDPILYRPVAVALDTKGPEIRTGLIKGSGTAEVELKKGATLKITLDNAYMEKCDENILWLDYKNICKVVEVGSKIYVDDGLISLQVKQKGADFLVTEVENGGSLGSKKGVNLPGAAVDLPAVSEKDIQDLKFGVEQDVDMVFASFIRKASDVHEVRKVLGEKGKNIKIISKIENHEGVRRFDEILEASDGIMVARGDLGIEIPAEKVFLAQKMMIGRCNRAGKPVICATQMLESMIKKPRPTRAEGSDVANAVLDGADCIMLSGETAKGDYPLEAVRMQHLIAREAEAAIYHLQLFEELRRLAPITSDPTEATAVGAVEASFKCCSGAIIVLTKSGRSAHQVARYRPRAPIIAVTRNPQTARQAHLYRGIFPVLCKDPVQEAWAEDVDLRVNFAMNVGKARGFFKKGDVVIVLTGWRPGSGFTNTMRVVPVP
Sequence of DNA repair nuclease/redox regulator APEX1 (Homo sapiens) (P27695 whole entry, looked up): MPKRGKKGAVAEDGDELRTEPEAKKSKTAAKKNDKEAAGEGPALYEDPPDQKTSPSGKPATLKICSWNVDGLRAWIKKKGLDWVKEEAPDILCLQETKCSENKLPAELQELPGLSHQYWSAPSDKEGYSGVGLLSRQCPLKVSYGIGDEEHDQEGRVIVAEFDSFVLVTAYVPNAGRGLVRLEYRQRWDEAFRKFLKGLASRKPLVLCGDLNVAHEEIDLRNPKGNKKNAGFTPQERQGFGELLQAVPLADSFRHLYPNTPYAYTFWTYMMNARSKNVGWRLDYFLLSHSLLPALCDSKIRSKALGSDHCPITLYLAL
Sequence of Pyruvate kinase (Leishmania mexicana) (Q27686 2-499 E452W): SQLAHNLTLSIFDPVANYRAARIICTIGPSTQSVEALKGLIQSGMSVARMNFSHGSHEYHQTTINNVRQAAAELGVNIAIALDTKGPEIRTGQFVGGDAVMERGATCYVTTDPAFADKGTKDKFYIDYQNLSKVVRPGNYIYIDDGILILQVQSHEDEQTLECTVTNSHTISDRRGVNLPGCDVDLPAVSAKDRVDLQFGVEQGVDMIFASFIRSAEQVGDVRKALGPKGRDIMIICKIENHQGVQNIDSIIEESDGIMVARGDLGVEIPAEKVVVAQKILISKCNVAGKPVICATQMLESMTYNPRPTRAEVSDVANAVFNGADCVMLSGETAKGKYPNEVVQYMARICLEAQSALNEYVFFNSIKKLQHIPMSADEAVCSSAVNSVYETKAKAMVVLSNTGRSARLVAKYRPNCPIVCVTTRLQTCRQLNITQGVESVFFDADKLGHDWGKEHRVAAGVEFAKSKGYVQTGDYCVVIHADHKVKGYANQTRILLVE
Sequence of Cytochrome P450 2C9 (Homo sapiens) (P11712 whole entry, looked up): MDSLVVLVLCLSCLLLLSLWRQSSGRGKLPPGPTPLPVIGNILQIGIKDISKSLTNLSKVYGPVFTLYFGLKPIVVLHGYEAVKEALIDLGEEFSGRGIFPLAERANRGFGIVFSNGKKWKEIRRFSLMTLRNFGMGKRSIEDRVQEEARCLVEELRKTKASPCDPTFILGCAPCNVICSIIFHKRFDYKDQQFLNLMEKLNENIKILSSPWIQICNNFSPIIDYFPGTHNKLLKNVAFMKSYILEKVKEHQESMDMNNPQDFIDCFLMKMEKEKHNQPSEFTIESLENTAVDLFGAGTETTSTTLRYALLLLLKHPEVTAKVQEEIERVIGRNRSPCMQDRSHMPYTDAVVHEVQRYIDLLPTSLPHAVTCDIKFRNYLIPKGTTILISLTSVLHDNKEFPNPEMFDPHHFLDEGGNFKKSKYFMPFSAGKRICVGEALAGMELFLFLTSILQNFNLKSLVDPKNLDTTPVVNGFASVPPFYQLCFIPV

COc1[nH]c2ccc(F)cc2c1C(=O)OCC1CCN(CCNS(C)(=O)=O)CC1
inactive: activity change, negative = inhibition [1] 1.52% | Potency [2] | activity change, negative = inhibition [3] 0.0444% | activity, negative = inhibition [4] 16.9% | Potency [5] > 46 µM | Potency [6] > 46 µM | Potency [7] | Potency [8] | Potency [9] | Potency [10] | Potency [11] | Potency [12] | outcome [13] | outcome [14] | outcome [15] | Potency [16] | Potency [17]
